Where “and” joins values, the source holds several entries; their conditions need not be identical. Identical values can stand only once. Inconclusive results are not listed. The source holds several records for some structures; these can differ, active in one and inactive in another. Calls of active or inactive are those of the source. Unless noted, calls follow the shape of the dose curve; as a rule, active = well fitted curve in the direction sought with a large enough effect in the repeat runs; inconclusive = weak or mixed curves; inactive = no such curve, though single readings can be large; an effect the other way counts as inactive or inconclusive.
Assays:
[1] = qHTS assay to identify small molecule antagonists of the glucocorticoid receptor (GR) signaling pathway - cell viability counter screen (AID 720693); also: nearly all actives have a fitted effect of over 55% in size; also: potency is read from the fitted curve at half-maximal effect
[2] = qHTS assay for identifying genotoxic compounds that show differential cytotoxicity against isogenic chicken DT40 cell lines with known DNA damage response pathways - wild type cell line (AID 743012); also: nearly all actives have a fitted effect of over 60% in size; also: potency is read from the fitted curve at half-maximal effect
How it was run: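 CellTiter-Glo luminescence readout of viability in wild type DT40 cells after 40 h compound exposure at 37 C/5% CO2; 300 cells/well; reagent incubated 30 min at room temperature before reading.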

[3] = qHTS assay for identifying genotoxic compounds that show differential cytotoxicity against isogenic chicken DT40 cell lines with known DNA damage response pathways - Rev3 mutant cell line (AID 743014); also: nearly all actives have a fitted effect of over 55% in size; also: potency is read from the fitted curve at half-maximal effect
[4] = qHTS assay for identifying genotoxic compounds that show differential cytotoxicity against isogenic chicken DT40 cell lines with known DNA damage response pathways - Rad54/Ku70 mutant cell line (AID 743015); also: nearly all actives have a fitted effect of over 60% in size; also: potency is read from the fitted curve at half-maximal effect
[5] = qHTS assay to identify small molecule antagonists of the androgen receptor (AR) signaling pathway - cell viability counter screen (AID 743033; also: nearly all actives have a fitted effect of over 45% in size; also: potency is read from the fitted curve at half-maximal effect)
[6] = biological target: Androgen receptor (Homo sapiens) (UniProt P10275); assay: qHTS assay to identify small molecule antagonists of the androgen receptor (AR) signaling pathway (AID 743035; active = well fitted inhibition curve with a large enough effect in the signal ratio in the repeat runs, not every such curve was filed as active; the % refers to the signal ratio; also: potency is read from the fitted curve at half-maximal effect)
Androgen receptor (Homo sapiens), sequence (P10275 whole entry, looked up): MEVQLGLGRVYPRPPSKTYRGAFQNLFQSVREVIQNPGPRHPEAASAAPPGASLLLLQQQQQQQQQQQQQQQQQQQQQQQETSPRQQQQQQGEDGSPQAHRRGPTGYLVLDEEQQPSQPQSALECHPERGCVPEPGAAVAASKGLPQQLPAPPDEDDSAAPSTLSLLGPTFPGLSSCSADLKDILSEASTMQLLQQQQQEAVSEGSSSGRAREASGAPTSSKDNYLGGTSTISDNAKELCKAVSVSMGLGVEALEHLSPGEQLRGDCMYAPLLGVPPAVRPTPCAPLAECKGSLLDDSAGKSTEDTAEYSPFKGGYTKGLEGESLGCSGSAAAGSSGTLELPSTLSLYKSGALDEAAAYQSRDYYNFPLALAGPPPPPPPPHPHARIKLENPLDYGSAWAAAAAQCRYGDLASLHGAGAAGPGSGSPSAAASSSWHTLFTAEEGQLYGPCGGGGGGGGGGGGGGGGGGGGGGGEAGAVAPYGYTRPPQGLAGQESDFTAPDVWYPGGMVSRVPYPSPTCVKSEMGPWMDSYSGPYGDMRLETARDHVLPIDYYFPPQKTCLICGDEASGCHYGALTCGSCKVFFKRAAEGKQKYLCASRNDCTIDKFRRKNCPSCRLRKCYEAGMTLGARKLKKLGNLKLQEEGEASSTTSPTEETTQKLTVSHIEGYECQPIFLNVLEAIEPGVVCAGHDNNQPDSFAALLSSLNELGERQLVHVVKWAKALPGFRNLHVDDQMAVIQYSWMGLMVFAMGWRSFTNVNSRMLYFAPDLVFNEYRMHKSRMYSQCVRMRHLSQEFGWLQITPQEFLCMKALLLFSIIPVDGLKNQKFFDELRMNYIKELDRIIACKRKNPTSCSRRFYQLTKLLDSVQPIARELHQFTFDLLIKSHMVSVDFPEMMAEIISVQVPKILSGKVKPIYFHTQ
How it was run: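 AR-bla HEK293 reporter cells; 4 h settle at 37C/5% CO2; compound + R1881 agonist, 16 h at 37C; LiveBLAzer B/G FRET substrate 2 h RT; fluorescence intensity read. qHTS format.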

[7] = qHTS assay to identify small molecule antagonists of the androgen receptor (AR) signaling pathway using the MDA cell line - cell viability counter screen (AID 743041; also: nearly all actives have a fitted effect of over 45% in size; also: potency is read from the fitted curve at half-maximal effect)
How it was run: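 Cytotoxicity counter screen: MDA-kb2 AR-luc cells, compound + R1881, 16 h, 37C, 0% CO2; CellTiter-Fluor added at 15.5 h, fluorescence read after 30 min.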

[8] = qHTS assay to identify small molecule antagonists of the estrogen receptor alpha (ER-alpha) signaling pathway - cell viability counter screen (AID 743074; calls by dose curve;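 also: HEK293 cells carrying ER-alpha-UAS-bla reporter stimulated with 17beta-estradiol; nearly all actives have a fitted effect of over 45% in size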; also: potency is read from the fitted curve at half-maximal effect)
[9] = qHTS assay to identify small molecule antagonists of the estrogen receptor alpha (ER-alpha) signaling pathway using the BG1 cell line - cell viability counter screen (AID 743081);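 also: compound given together with 17beta-estradiol as the ER stimulus; nearly all actives have a fitted effect of over 45% in size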; also: potency is read from the fitted curve at half-maximal effect
Aromatase (Homo sapiens) = Aromatase (Homo sapiens) (UniProt P11511); assay: qHTS assay to identify aromatase inhibitors (AID 743083); also: nearly all actives have a fitted effect of over 55% in size; also: potency is read from the fitted curve at half-maximal effect
Aromatase (Homo sapiens), sequence (P11511 whole entry, looked up): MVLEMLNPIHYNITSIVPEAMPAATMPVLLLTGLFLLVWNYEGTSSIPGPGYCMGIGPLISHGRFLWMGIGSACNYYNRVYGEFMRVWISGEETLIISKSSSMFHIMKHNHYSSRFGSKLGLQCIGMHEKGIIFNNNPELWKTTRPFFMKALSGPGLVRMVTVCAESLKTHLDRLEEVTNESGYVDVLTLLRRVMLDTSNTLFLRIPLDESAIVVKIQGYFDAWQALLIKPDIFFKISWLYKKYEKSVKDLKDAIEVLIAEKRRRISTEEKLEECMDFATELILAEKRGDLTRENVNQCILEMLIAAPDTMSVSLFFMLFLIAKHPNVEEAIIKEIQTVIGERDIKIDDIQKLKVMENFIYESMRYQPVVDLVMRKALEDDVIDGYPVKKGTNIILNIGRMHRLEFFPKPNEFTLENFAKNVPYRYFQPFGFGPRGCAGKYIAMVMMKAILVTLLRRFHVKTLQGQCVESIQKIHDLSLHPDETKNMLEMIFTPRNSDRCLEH

[10] = biological target: Androgen receptor (Homo sapiens) (UniProt P10275); assay: qHTS assay to identify small molecule agonists of the androgen receptor (AR) signaling pathway using the MDA cell line (AID 743040; also: nearly all actives have a fitted effect of over 20% in size)
How it was run: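 Luciferase read-out, ONE-Glo, 30 min RT. Cells: MDA-kb2 AR-luc, MMTV promoter with AR and GR response elements. Compound exposure 16 h, 37C, 0% CO2, after 5 h pre-incubation. qHTS agonist mode.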

[11] = biological target: Androgen receptor (Homo sapiens) (UniProt P10275); assay: qHTS assay to identify small molecule antagonists of the androgen receptor (AR) signaling pathway using the MDA cell line (AID 743042; also: nearly all actives have a fitted effect of over 55% in size; also: potency is read from the fitted curve at half-maximal effect)
How it was run: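 MDA-kb2 breast carcinoma cells carrying MMTV-luciferase (AR/GR responsive) were co-treated with compounds and the agonist R1881 for 16 h at 37C. Inhibition read as ONE-Glo luminescence; CellTiter-Fluor fluorescence measured in parallel for cytotoxicity.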

[12] = qHTS assay to identify small molecule antagonists of the thyroid receptor (TR) signaling pathway - cell viability counter screen (AID 743064); also: nearly all actives have a fitted effect of over 50% in size; also: potency is read from the fitted curve at half-maximal effect
How it was run: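 In-well cytotoxicity read by CellTiter-Fluor (30 min, 37 C) following 23.5 h exposure of GH3 cells bearing a TRE-luciferase sensor. Compounds were added alongside 1 nM (final) T3 to drive TR transactivation.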

[13] = system: thyroid hormone receptor (rat, GH3 cells); assay: qHTS assay to identify small molecule agonists of the thyroid receptor (TR) signaling pathway (AID 743066; calls by dose curve)
[14] = biological target: Estrogen receptor (Homo sapiens) (UniProt P03372); assay: qHTS assay to identify small molecule agonists of the estrogen receptor alpha (ER-alpha) signaling pathway (AID 743075; calls by dose curve;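 also: HEK293 GripTite cells with ER-alpha and UAS-driven beta-lactamase reporter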)
Estrogen receptor (Homo sapiens), sequence (P03372 whole entry, looked up): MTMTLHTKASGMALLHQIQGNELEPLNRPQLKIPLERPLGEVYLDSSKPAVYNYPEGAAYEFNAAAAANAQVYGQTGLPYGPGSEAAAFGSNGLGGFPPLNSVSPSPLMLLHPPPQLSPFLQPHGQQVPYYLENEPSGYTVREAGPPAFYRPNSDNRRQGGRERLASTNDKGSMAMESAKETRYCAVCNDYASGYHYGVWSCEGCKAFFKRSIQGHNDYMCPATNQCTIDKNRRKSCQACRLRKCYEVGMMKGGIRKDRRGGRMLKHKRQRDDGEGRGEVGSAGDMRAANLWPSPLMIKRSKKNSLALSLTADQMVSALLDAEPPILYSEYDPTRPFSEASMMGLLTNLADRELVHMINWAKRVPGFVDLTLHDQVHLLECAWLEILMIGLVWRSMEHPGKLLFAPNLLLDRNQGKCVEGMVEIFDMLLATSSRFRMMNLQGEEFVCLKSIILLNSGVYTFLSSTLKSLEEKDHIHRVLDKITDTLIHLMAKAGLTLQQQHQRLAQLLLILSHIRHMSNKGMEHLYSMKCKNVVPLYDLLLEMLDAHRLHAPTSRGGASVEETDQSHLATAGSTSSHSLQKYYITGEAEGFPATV

[15] = biological target: Estrogen receptor (Homo sapiens) (UniProt P03372); assay: qHTS assay to identify small molecule agonists of the estrogen receptor alpha (ER-alpha) signaling pathway using the BG1 cell line (AID 743079); conditions: BG1Luc4E2 cells, ERE-luciferase agonist, 22 h; activation: at 70.3 µM (top of the series); also: nearly all actives have a fitted effect of over 20% in size
[16] = qHTS assay to identify small molecule antagonists of the estrogen receptor alpha (ER-alpha) signaling pathway using the BG1 cell line (AID 743080; calls by dose curve;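 also: BG1 cells stimulated with 17beta-estradiol alongside compound; nearly all actives have a fitted effect of over 25% in size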; also: potency is read from the fitted curve at half-maximal effect); conditions: BG1Luc4E2 ERE-luciferase antagonist mode, luminescence; activity change, negative = inhibition: at 70.3 µM (top of the series)
How it was run: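 Quantitative HTS on the Tox21 10K library: BG1 cells with endogenous ER-alpha and ERE-luciferase reporter, 17beta-estradiol stimulation, 21.5 h compound exposure, luminescence endpoint with parallel fluorescence cytotoxicity counter-read.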

[17] = qHTS assay to identify small molecule antagonists of the thyroid receptor (TR) signaling pathway (AID 743065); also: nearly all actives have a fitted effect of over 55% in size; also: potency is read from the fitted curve at half-maximal effect
How it was run: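 GH3.TRE-Luc rat pituitary cells (two TREs driving luciferase) were dosed with compound, then stimulated with 1 nM T3 (final) for 23.5 h at 37 C. ONE-Glo luminescence was the read-out, with CellTiter-Fluor fluorescence as the cytotoxicity counter-screen.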

[18] = biological target: Estrogen receptor (Homo sapiens) (UniProt P03372); assay: qHTS assay to identify small molecule antagonists of the estrogen receptor alpha (ER-alpha) signaling pathway (AID 743069; active = well fitted curve in the direction sought with a large enough effect in the signal ratio in the repeat runs, not every such curve was filed as active; the % refers to the signal ratio; also: potency is read from the fitted curve at half-maximal effect)
How it was run: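 Beta-lactamase FRET fluorescence is read after 2 hr at room temperature with LiveBLAzer B/G substrate. Before that, ER-alpha-bla HEK293 cells sit 4 hr after plating, then receive compound plus 17beta-estradiol and incubate 18 hr at 37C.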

[19] = biological target: Androgen receptor (Homo sapiens) (UniProt P10275); assay: qHTS assay to identify small molecule agonists of the androgen receptor (AR) signaling pathway (AID 743036; active = well fitted activation curve with a large enough effect in the signal ratio in the repeat runs, with a control signal flat, not every such curve was filed as active; the % refers to the signal ratio)
How it was run: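 Activation was read as beta-lactamase FRET signal from LiveBLAzer B/G substrate, added for 2 h at room temperature. Before that, GeneBLAzer AR-UAS-bla GripTite (HEK293) cells had 16 h compound exposure at 37C.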
% is scaled to controls: 0 for no effect and ±100 for the full control effect.

C[C@H]1O[C@@H](O[C@H]2[C@@H](O)C[C@H](O[C@H]3[C@@H](O)C[C@H](O[C@H]4CC[C@@]5(C)[C@H](CC[C@@H]6[C@@H]5C[C@@H](O)[C@]5(C)[C@@H](C7=CC(=O)OC7)CC[C@]65O)C4)O[C@@H]3C)O[C@@H]2C)C[C@H](O)[C@@H]1O
inactive: Potency [7] | Potency [9] | Potency (Aromatase (Homo sapiens))
active: Potency [1] 535 nM and 97.8 nM and 193 nM | Potency [2] 596 nM and 344 nM and 854 nM | Potency [3] 596 nM and 172 nM and 428 nM | Potency [4] 750 nM and 217 nM and 381 nM | Potency [5] 84.9 nM and 15.5 nM and 30.6 nM | Potency [6] 338 nM and 61.7 nM and 136 nM | Potency [8] 0.0195 µM

CCC(C)(C)c1cc(O)c(C(C)(C)CC)cc1O
inactive: Potency [1] | Potency [5] | Potency [10] | Potency [7] | Potency [11] | Potency [12] | Potency [13] | Potency [14] | Potency [15] | Potency [9]
active: Potency [2] 17.2 µM | Potency [3] 21.7 µM | Potency [4] 17.2 µM | activity change, negative = inhibition [16] 6.54% | Potency (Aromatase (Homo sapiens)) 24.3 µM

CCc1cccc(C)c1
inactive: Potency [1] | Potency [2] | Potency [3] | Potency [4] | Potency [5] | Potency [7] | Potency [12] | Potency [17] | Potency [13] | Potency [18] | Potency [8] | Potency [14] | Potency [15] | Potency [16] | Potency [9] | Potency (Aromatase (Homo sapiens))

CCCCCCCCCCCCCC[n+]1ccccc1
inactive: Potency [13] | Potency [14]
active: Potency [1] 13.8 µM | Potency [2] 0.122 µM | Potency [3] 0.077 µM | Potency [4] 0.109 µM | Potency [5] 12.3 µM | Potency [7] 4.33 µM | Potency [12] 6.86 µM | Potency [17] 2.43 µM | Potency [8] 24.5 µM | Potency [16] 4.86 µM | Potency (Aromatase (Homo sapiens)) 6.11 µM

NC(=O)C(=O)N/N=C/c1ccc([N+](=O)[O-])o1
inactive: Potency [1] | Potency [5] | Potency [10] | Potency [7] | Potency [18] | Potency [8] | Potency [14] | Potency [15] | Potency [9]
active: Potency [2] 10.6 µM | Potency [3] 11.9 µM | Potency [4] 16.8 µM | Potency [12] 26.6 µM | Potency [17] 21.1 µM

C[Si](C)(C)Cl
inactive: Potency [1] | Potency [2] | Potency [3] | Potency [4] | Potency [5] | Potency [6] | outcome [19] | Potency [10] | Potency [7] | Potency [11] | Potency [12] | Potency [17] | Potency [13] | Potency [18] | Potency [8] | Potency [14] | Potency [15] | Potency [16] | Potency [9] | Potency (Aromatase (Homo sapiens))

N[C@@H](CSSC[C@H](N)C(=O)O)C(=O)O
inactive: Potency [1] | Potency [2] | Potency [3] | Potency [4] | Potency [5] | Potency [6] | outcome [19] | Potency [10] | Potency [7] | Potency [12] | Potency [17] | Potency [13] | Potency [8] | Potency [9] | Potency (Aromatase (Homo sapiens))

O=C(O)CC(=O)O
inactive: Potency [1] | Potency [2] | Potency [3] | Potency [4] | Potency [5] | Potency [7] | Potency [12] | Potency [17] | Potency [13] | Potency [8] | Potency [9] | Potency (Aromatase (Homo sapiens))

O=C1NCCN1CCN1CCC(c2cn(-c3ccc(F)cc3)c3ccc(Cl)cc23)CC1
inactive: outcome [19] | Potency [10] | Potency [14] | Potency [9]
active: Potency [1] 23.9 µM | Potency [2] 944 nM and 1.5 µM | Potency [3] 1.88 µM and 2.37 µM | Potency [4] 1.68 µM and 2.66 µM | Potency [5] 16.9 µM and 21.3 µM | Potency [6] 16.9 µM and 21.3 µM | Potency [7] 13.3 µM and 21.1 µM | Potency [11] 11.9 µM and 18.8 µM | Potency [12] 6.68 µM | Potency [17] 5.96 µM | Potency [8] 15.1 µM and 9.52 µM | Potency [16] 29.8 µM

Cn1cnc2ncnc(N)c21
inactive: Potency [1] | Potency [2] | Potency [3] | Potency [4] | Potency [5] | Potency [7] | Potency [12] | Potency [17] | Potency [13] | Potency [18] | Potency [8] | Potency [14] | Potency [15] | Potency [16] | Potency [9] | Potency (Aromatase (Homo sapiens))

C=C(c1ccc(C(=O)O)cc1)c1cc2c(cc1C)C(C)(C)CCC2(C)C
inactive: Potency [2] | Potency [5] | Potency [7] | Potency [15] | Potency [9]
active: Potency [1] 13.4 µM | Potency [3] 77 µM | Potency [4] 68.6 µM | Potency [12] 11.9 µM and 13.7 µM | Potency [17] 9.44 µM and 9.69 µM | Potency [18] 17.4 µM [fluorescent] | Potency [16] 3.76 µM
inactive and 61.1 µM (active): Potency (Aromatase (Homo sapiens))

Clc1ccc(C(Cn2ccnc2)OCc2c(Cl)cccc2Cl)c(Cl)c1 (stereo unspecified)
inactive: Potency [1] | Potency [5] | Potency [10] | Potency [7] | Potency [11] | Potency [8] | Potency [15] | Potency [16] | Potency [9]
active: Potency [2] 11.4 µM | Potency [3] 12.7 µM | Potency [4] 11.4 µM | Potency [17] 11.4 µM | Potency (Aromatase (Homo sapiens)) 10.1 µM

O=C1c2c(O)ccc([N+](=O)[O-])c2C(=O)c2c([N+](=O)[O-])ccc(O)c21
inactive: Potency [13]
active: Potency [1] 8.63 µM | Potency [2] 13.6 µM | Potency [3] 6.8 µM | Potency [4] 5.4 µM | Potency [5] 6.85 µM | Potency [7] 21.5 µM | Potency [12] 6.8 µM | Potency [17] 6.8 µM | Potency [8] 38.5 µM | Potency [9] 30.4 µM | Potency (Aromatase (Homo sapiens)) 6.06 µM
